Growth inhibition, inhibition and outcome data for 23 molecules are collected here from PubChem BioAssay.

Assay [1] can be described thus: antimalarial activity against Dd2 strain (AID 2302;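 active means growth inhibition above 50% at the single 2 µM test dose, taken to imply half-maximal potency below 2 µM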;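 further: 0% = DMSO untreated growth and 100% = chloroquine plus artemisinin killed control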). Particulars: P. falciparum Dd2 in RBCs, LDH growth readout, 72 h; at 2 µM; stronger effect = higher value.
The nature of assay [2]: human hepatoma cell viability loss – ATP luminescence, cytotoxicity control for P. falciparum antimalarial project, primary screen (AID 2303;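 active means inhibition above 50%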;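 further: 0% = DMSO wells and 100% = digitonin-killed cells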). Conditions: HepG2 viability, 24-48 h, at 10 µM, stronger effect = higher value.
The target in assay [3] is L-lactate dehydrogenase (Plasmodium falciparum (isolate CDC / Honduras)) (UniProt Q27743). The assay can be described thus: PfLDH activity inhibition – cell lysate, 3D7 strain, counter-screen for P. falciparum growth inhibition project (AID 2304).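 Further: 0% = vehicle and 100% = reference inhibitor.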 Conditions: P. falciparum 3D7 crude extract, LDH APAD/NBT absorbance; at 2 µM; stronger effect = higher value.
The nature of assay [4]: inhibition of 3D7 malaria parasite growth – strain 3D7 (AID 2306).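 Further: 0% = DMSO wells and 100% = chloroquine plus artemisinin control wells.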 Particulars: P. falciparum 3D7 erythrocytic growth, LDH absorbance, 72 h; at 2 µM; stronger effect = higher value.
The target of assay [5] is Calcium-dependent protein kinase 1 (Plasmodium falciparum (isolate 3D7)) (UniProt P62344). The assay is described as follows: PfCDPK1 kinase inhibitors, biochemical, TCAMS library (AID 1159585; cut-off not given, nearly all actives have IC50 up to about 0.98 µM;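 further: inhibitors leave more ATP so luminescence rises with inhibition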). Particulars: recombinant PfCDPK1, Kinase-Glo ATP depletion luminescence. In general terms: Kinase-Glo reads ATP consumption through a luciferase reaction.
The target of assay [6] is Plasmodium falciparum protein kinase 6 (PK6, PF3D7_1337100) (UniProt Q8IDW1). The assay can be described thus: PfPK6 kinase inhibitors, biochemical, TCAMS library (AID 1159586). Particulars: recombinant PfPK6, Kinase-Glo ATP depletion luminescence.
Assay [7] has as its target Protein kinase 7 (PK7), Plasmodium falciparum 3D7 (PF3D7_0213400) (UniProt Q7YTF7). The assay is described as follows: inhibition of Plasmodium PK7 catalytic activity – biochemical, TCAMS antimalarial set, Kinase-Glo luminescence (AID 1159587). Conditions: recombinant PfPK7, Kinase-Glo ATP depletion luminescence.
The target of assay [8] is Calcium-dependent protein kinase 4 (Plasmodium falciparum (isolate 3D7)) (UniProt Q8IBS5). The assay can be described thus: PfCDPK4 kinase inhibitors, biochemical, TCAMS library (AID 1159588; cut-off not given, nearly all actives have IC50 up to about 0.91 µM). Conditions: recombinant PfCDPK4, Kinase-Glo ATP depletion luminescence.

Values without a mark were called inactive. For some of these results: Potency and affinity values are given separately. Activity calls are given as the source filed them. Unless noted, how the calls were made is not given here.

Sequence of Calcium-dependent protein kinase 1 (Plasmodium falciparum (isolate 3D7)) (P62344 whole entry, looked up): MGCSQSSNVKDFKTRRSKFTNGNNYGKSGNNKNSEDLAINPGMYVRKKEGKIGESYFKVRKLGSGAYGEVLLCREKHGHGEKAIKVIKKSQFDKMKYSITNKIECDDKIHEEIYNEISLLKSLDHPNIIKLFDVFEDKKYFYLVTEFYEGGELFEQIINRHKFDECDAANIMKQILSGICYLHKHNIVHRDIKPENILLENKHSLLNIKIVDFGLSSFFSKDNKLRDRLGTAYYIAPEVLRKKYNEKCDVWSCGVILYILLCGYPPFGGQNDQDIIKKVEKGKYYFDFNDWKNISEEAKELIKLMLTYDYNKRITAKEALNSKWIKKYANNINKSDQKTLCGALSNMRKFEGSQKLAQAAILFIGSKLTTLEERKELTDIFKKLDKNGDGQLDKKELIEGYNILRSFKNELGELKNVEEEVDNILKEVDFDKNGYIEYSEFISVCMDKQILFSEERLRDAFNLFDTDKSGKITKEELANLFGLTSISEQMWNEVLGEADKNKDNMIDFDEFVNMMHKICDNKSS
Sequence of Protein kinase 7 (PK7), Plasmodium falciparum 3D7 (PF3D7_0213400) (Q7YTF7 1-343): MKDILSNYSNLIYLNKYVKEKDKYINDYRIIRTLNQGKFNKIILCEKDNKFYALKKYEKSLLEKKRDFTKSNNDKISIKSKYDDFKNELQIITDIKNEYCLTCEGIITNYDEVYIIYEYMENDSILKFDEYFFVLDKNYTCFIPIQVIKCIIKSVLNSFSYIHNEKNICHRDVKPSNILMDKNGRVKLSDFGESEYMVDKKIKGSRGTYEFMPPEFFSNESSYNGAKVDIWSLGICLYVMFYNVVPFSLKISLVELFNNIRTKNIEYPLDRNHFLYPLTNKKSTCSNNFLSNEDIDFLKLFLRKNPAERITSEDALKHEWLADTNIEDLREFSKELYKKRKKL
Sequence of Calcium-dependent protein kinase 4 (Plasmodium falciparum (isolate 3D7)) (Q8IBS5 whole entry, looked up): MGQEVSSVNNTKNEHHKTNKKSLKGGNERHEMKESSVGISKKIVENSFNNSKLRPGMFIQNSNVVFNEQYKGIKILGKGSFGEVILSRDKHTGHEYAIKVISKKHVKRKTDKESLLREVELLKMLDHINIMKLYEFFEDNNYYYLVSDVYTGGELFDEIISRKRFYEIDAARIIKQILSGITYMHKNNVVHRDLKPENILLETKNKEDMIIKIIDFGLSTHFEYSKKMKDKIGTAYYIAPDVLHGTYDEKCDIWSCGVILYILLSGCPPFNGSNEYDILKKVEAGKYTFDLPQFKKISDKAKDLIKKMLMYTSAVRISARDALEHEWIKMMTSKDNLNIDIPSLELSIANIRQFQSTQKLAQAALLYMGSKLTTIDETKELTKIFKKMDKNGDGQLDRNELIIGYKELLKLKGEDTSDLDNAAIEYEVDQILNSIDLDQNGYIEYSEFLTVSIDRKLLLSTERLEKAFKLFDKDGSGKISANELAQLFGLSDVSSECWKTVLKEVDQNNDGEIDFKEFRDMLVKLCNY
Sequence of Plasmodium falciparum protein kinase 6 (PK6, PF3D7_1337100) (Q8IDW1 1-305): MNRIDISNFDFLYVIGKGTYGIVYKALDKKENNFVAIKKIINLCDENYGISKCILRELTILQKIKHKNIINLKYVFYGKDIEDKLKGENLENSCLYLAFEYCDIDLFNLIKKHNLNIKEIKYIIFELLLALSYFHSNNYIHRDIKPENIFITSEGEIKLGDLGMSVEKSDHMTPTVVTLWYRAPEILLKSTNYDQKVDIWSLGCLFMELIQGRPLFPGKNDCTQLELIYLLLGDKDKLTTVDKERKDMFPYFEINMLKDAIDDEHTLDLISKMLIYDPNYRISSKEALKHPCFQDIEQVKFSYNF
Sequence of L-lactate dehydrogenase (Plasmodium falciparum (isolate CDC / Honduras)) (Q27743 whole entry, looked up): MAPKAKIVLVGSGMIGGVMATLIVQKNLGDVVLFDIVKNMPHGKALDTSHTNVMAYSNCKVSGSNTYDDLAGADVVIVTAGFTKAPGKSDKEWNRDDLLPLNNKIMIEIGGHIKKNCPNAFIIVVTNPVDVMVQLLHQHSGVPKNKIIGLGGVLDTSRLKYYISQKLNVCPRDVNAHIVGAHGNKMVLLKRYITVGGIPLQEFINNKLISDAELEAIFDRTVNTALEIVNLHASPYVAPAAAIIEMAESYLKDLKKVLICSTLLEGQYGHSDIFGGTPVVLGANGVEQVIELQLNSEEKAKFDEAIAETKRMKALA

In general, inhibition refers to the relative decrease from the control value, in per cent. As for `c1ccc2c(CNCCCCCCNCc3c(OCC4CC4)ccc4ccccc34)c(OCC3CC3)ccc2c1`, the growth inhibition in assay [1] was 97% (active); in assay [4] it was 93% (active). Also, the inhibition in assay [2] was 100% (active); in assay [3], -8%. In addition, the result in assay [5], in assay [6], in assay [7] and in assay [8] was inactive.
For the molecule `COc1ccc(CN2CCC(CNCCc3ccccc3Cl)CC2)cc1`, the growth inhibition is 17% in assay [1] and 87% (active) in assay [4]. For the same molecule, the inhibition in assay [2] was 36%; in assay [3], -9%. In addition, the result in assay [5], in assay [6], in assay [7] and in assay [8] was inactive.
Turning to `CC(C)(C)OC(=O)[C@H](CC(N)=O)NC(=O)c1ccc(-c2ccc(-c3nc4ccc(C(F)(F)F)cc4[nH]3)s2)cc1`, the growth inhibition in assay [1] was 88% (active); in assay [4], 94% (active). The inhibition was 62% (active) in assay [2] and -2% in assay [3]. For the same molecule, the result in assay [5], in assay [6], in assay [7] and in assay [8] was inactive.
Regarding `CCc1c[nH]c2c(N3CCCS3(=O)=O)cc(C(=O)N[C@@H](Cc3ccccc3)[C@H](O)CNC(C)(C)c3cccc(C(F)(F)F)c3)cc12`, the growth inhibition was 99% (active) in assay [1] and 97% (active) in assay [4]. The results for the inhibition in assay [2] and in assay [3] were 20% and 2%, respectively. Also, the result in assay [5], in assay [6], in assay [7] and in assay [8] was inactive.
`COc1ccc(CCN(C)CCOc2ccc(NC(=O)c3ccc([N+](=O)[O-])c4c(=O)c5ccccc5[nH]c34)cc2)cc1OC`: the results for the growth inhibition in assay [1] and in assay [4] were 25% and 91% (active), respectively. Also, the figures for the inhibition in assay [2] and in assay [3] were 38% and -2%, respectively. Also, the result in assay [5], in assay [6], in assay [7] and in assay [8] was inactive.
With `Cn1nc(-c2cccc(CN[C@@H]3CCc4ccc(O)cc43)c2)c2cnc(NCCCN3CCCC3)nc21`, the growth inhibition in assay [1] is -2%; in assay [4], 101% (active). In addition, the inhibition was 9% in assay [2] and -3% in assay [3]. Also, the outcome in assay [5], in assay [6], in assay [7] and in assay [8] was inactive.
With `COc1ccc2nccc([C@@H](O)CN3CCC(NC(=O)Cn4nc(-c5ccc(C(F)(F)F)cc5)ccc4=O)CC3)c2c1`, the growth inhibition in assay [1] was 90% (active); in assay [4], 100% (active). Moreover, the inhibition was 12% in assay [2] and -3% in assay [3]. Besides, the result in assay [5], in assay [6], in assay [7] and in assay [8] was inactive.
For the molecule `COc1ccc2nc3cc(Cl)ccc3c(Nc3ccc(O)c(CN4CC5CCC(CC5)C4)c3)c2c1`, the growth inhibition in assay [1] is 100% (active); in assay [4], 102% (active). In addition, the inhibition in assay [2] is 17%; in assay [3], 3%. Besides, the result in assay [5], in assay [6], in assay [7] and in assay [8] was inactive.
Regarding `CCc1c(C(=O)NC2CCC(N3CCC(c4ccccc4C)CC3)CC2)[nH]c2ccc(OC)cc12` (centres undefined), the growth inhibition in assay [1] is 100% (active); in assay [4], 101% (active). The inhibition in assay [2] is 78% (active); in assay [3], -1%. Also, the result in assay [5], in assay [6], in assay [7] and in assay [8] was inactive.
As for `COCCCNc1nc2cc(OC)c(OC)cc2c2nc(-c3ccccc3)nn12`, the results for the growth inhibition in assay [1] and in assay [4] were 97% (active) and 95% (active), respectively. Moreover, the inhibition was 6% in assay [2] and -6% in assay [3]. Besides, the result in assay [5], in assay [6], in assay [7] and in assay [8] was inactive.
For the molecule `COc1ccc2nc(C)cc(NN=Cc3ccc(Cl)cc3)c2c1`, the growth inhibition in assay [1] and in assay [4] was 100% (active) each time. Also, the inhibition is 2% in assay [2] and 3% in assay [3]. Besides, the result in assay [5], in assay [6], in assay [7] and in assay [8] was inactive.
On to `O=C(N[C@@H](CC1CCCCC1)C(=O)NC1CCCCCC1)c1ccc(O)c(-c2ccc(Cl)c(Cl)c2)c1`, for which the growth inhibition was 100% (active) in assay [1] and 99% (active) in assay [4]. Moreover, the inhibition in assay [2] is -3%; in assay [3] it was -2%. In addition, the outcome in assay [5], in assay [6], in assay [7] and in assay [8] was inactive.
For the molecule `O=S(=O)(NCCN1CCCC1)c1ccc(-c2ccccc2CNC2Cc3ccccc3C2)cc1`, the figures for the growth inhibition in assay [1] and in assay [4] were 67% (active) and 95% (active), respectively. The values for the inhibition in assay [2] and in assay [3] were 19% and -9%, respectively. The outcome in assay [5], in assay [6], in assay [7] and in assay [8] was inactive.
Take `CCN1CCC(N(Cc2ccc(-c3ccc(C(F)(F)F)cc3)cc2)C(=O)CCCCn2c(CCc3cccc(F)c3F)nc(=O)c3ccccc32)CC1`: the growth inhibition in assay [1] is 77% (active); in assay [4], 90% (active). The inhibition in assay [2] is 54% (active); in assay [3], 4%. The result in assay [5], in assay [6], in assay [7] and in assay [8] was inactive.
`CCCCCCCCOc1c(OCC)cc(Cc2cnc(N)nc2N)cc1OCC`: the figures for the growth inhibition in assay [1] and in assay [4] were -1% and 80% (active), respectively. Also, the values for the inhibition in assay [2] and in assay [3] were 25% and 3%, respectively. Further, the result in assay [5], in assay [6], in assay [7] and in assay [8] was inactive.
As to `Cc1cc(N[C@@H](Cc2ccccc2)C(=O)NC2CCCC2)nc(NCc2ccccc2C)n1`, the growth inhibition in assay [1] is 20%; in assay [4] it was 91% (active). The inhibition in assay [2] is 2%; in assay [3], 3%. Moreover, the outcome in assay [5], in assay [6], in assay [7] and in assay [8] was inactive.
For `COc1cc2c(cc1C(F)(F)F)N(C(=O)Nc1cc(Br)cc(-c3cccnc3)c1)CC2`, the values for the growth inhibition in assay [1] and in assay [4] were 34% and 96% (active), respectively. For the same molecule, the inhibition is 8% in assay [2] and -1% in assay [3]. Further, the result in assay [5], in assay [6], in assay [7] and in assay [8] was inactive.
Regarding `COc1ccc(CN2CCC(Oc3cccc(NC(=O)c4ccc(C(F)(F)F)cc4)c3)CC2)cc1`, the growth inhibition in assay [1] is 20%; in assay [4] it was 95% (active). Further, the inhibition in assay [2] is 35%; in assay [3], -6%. Moreover, the result in assay [5], in assay [6], in assay [7] and in assay [8] was inactive.
Consider `CN1C(C)(C)CC(NC(=O)c2ccc(-c3cc4cc(Cl)c(Cl)cc4[nH]3)o2)CC1(C)C`, for which the growth inhibition in assay [1] was 43%; in assay [4], 101% (active). Also, the figures for the inhibition in assay [2] and in assay [3] were 21% and -4%, respectively. In addition, the outcome in assay [5], in assay [6], in assay [7] and in assay [8] was inactive.
`COc1ccc2nc(-c3ccccc3)cc(NCCCNc3cc(-c4ccccc4)nc4ccc(OC)cc34)c2c1`: the growth inhibition in assay [1] and in assay [4] was 99% (active) each time. Further, the inhibition in assay [2] is 100% (active); in assay [3], 9%. For the same molecule, the result in assay [5], in assay [6], in assay [7] and in assay [8] was inactive.
As for `COc1ccc(-n2nc(C)c3c2NC(=O)CC3c2ccccc2OCc2ccccc2F)cc1` (centres undefined), the results for the growth inhibition in assay [1] and in assay [4] were 70% (active) and 93% (active), respectively. Also, the inhibition in assay [2] is 38%; in assay [3], 4%. Besides, the result in assay [5], in assay [6], in assay [7] and in assay [8] was inactive.
Consider `CN1CCN(Cc2cccc(-c3ccc4c(Nc5ccc(F)cc5Cl)ccnc4c3)c2)CC1`, for which the results for the growth inhibition in assay [1] and in assay [4] were 100% (active) and 101% (active), respectively. Further, the inhibition in assay [2] is 20%; in assay [3], -1%. In addition, the outcome in assay [5], in assay [6], in assay [7] and in assay [8] was inactive.
`O=C(NCCCN1CCCC1=O)NCc1ccccc1`: the growth inhibition in assay [1] was 4%; in assay [4] it was 99% (active). Further, the inhibition in assay [2] is 8%; in assay [3], 3%. The outcome in assay [5], in assay [6], in assay [7] and in assay [8] was inactive.
